PubChem BioAssay AID1159580 (chemical genetic matrix, 2015)
About 2,000 (36%) of roughly 5,500 compounds were called active. Another 18% or so got no clear call; they are omitted. No stated cut-off is given here; in the data, active means normalized growth mostly below about 0.91 (no sharp cut-off); inconclusive means no clear call, values can overlap the other calls; inactive means mostly above about 0.92. Some of the results follow.

Test: chemical genetic growth profiling, strain panel (AID 1159580);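 further: tested at 20 µM; growth read once vehicle control cultures reached saturation at 30 °C; 1 = growth at the plate median or of vehicle wells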
Conditions: growth OD

Measured: normalized growth

CCC1OC(=O)[C@H](C)C(=O)[C@H](C)[C@@H](OC2O[C@H](C)C[C@H](N(C)C)[C@H]2O)[C@](C)(OC)C2(CCCn3cnc(-c4cccnc4)c3)C[C@@H](C)C(=O)[C@H](C)[C@H]3N(C2)C(=O)O[C@]13C (some centres undefined)
inactive: S. cerevisiae deletion strains, locus YJR043C, strain POL32, stronger effect = lower value 0.994 | S. cerevisiae deletion strains, locus YJR075W, strain HOC1, stronger effect = lower value 0.99 | S. cerevisiae deletion strains, locus YKL009W, strain mrt4, stronger effect = lower value 1.01 | S. cerevisiae deletion strains, locus YKL068W, stronger effect = lower value 1.01 | S. cerevisiae deletion strains, locus YKL085W, strain MDH1 (second series), stronger effect = lower value 0.998 | S. cerevisiae deletion strains, locus YKL085W, strain MDH1, stronger effect = lower value 0.998 | S. cerevisiae deletion strains, locus YKL160W, strain elf1, stronger effect = lower value 0.994 | S. cerevisiae deletion strains, locus YKL190W, strain CNB1, stronger effect = lower value 1 | S. cerevisiae deletion strains, locus YKR001C, strain vps1, stronger effect = lower value 0.997 | S. cerevisiae deletion strains, locus YKR026C, strain gcn3, stronger effect = lower value 0.989 | S. cerevisiae deletion strains, locus YKR091W, strain srl3, stronger effect = lower value 0.985 | S. cerevisiae deletion strains, locus YLL001W, strain dnm1, stronger effect = lower value 0.984 | S. cerevisiae deletion strains, locus YLL026W, stronger effect = lower value 0.988 | S. cerevisiae deletion strains, locus YLL041C, strain sdh2, stronger effect = lower value 0.977 | S. cerevisiae deletion strains, locus YLR027C, strain aat2, stronger effect = lower value 0.99 | S. cerevisiae deletion strains, locus YLR039C, strain RIC1, stronger effect = lower value 1.02 | S. cerevisiae deletion strains, locus YLR058C, strain SHM2, stronger effect = lower value 1 | S. cerevisiae deletion strains, locus YLR102C, strain apc9, stronger effect = lower value 0.997 | S. cerevisiae deletion strains, locus YLR221C, strain rsa3, stronger effect = lower value 0.973 | S. cerevisiae deletion strains, locus YLR258W, strain gsy2, stronger effect = lower value 0.983 | S. cerevisiae deletion strains, locus YLR262C, strain YPT6 (second series), stronger effect = lower value 0.978 | S. cerevisiae deletion strains, locus YLR262C, strain YPT6, stronger effect = lower value 1.04 | S. cerevisiae deletion strains, locus YLR268W, strain sec22, stronger effect = lower value 0.98 | S. cerevisiae deletion strains, locus YLR320W, strain mms22, stronger effect = lower value 0.975 | S. cerevisiae deletion strains, locus YLR330W, strain CHS5, stronger effect = lower value 1 | S. cerevisiae deletion strains, locus YLR342W, strain FKS1 (second series), stronger effect = lower value 0.999 | S. cerevisiae deletion strains, locus YLR342W, strain FKS1, stronger effect = lower value 1.01 | S. cerevisiae deletion strains, locus YLR357W, strain rsc2, stronger effect = lower value 0.935 | S. cerevisiae deletion strains, locus YLR370C, strain arc18, stronger effect = lower value 0.985 | S. cerevisiae deletion strains, locus YLR371W, strain rom2, stronger effect = lower value 1.01 | S. cerevisiae deletion strains, locus YLR384C, strain iki3, stronger effect = lower value 0.995 | S. cerevisiae deletion strains, locus YLR418C, strain cdc73, stronger effect = lower value 0.979 | S. cerevisiae deletion strains, locus YML016C, strain PPZ1, stronger effect = lower value 1.01 | S. cerevisiae deletion strains, locus YML032C, strain rad52, stronger effect = lower value 1.01 | S. cerevisiae deletion strains, locus YML120C, strain ndi1, stronger effect = lower value 0.966 | S. cerevisiae deletion strains, locus YML124C, strain tub3, stronger effect = lower value 1.01 | S. cerevisiae deletion strains, locus YMR058W, strain fet3, stronger effect = lower value 0.974 | S. cerevisiae deletion strains, locus YMR078C, strain ctf18, stronger effect = lower value 1.01 | S. cerevisiae deletion strains, locus YMR125W, strain sto1, stronger effect = lower value 1.01 | S. cerevisiae deletion strains, locus YMR129W, stronger effect = lower value 0.974 | S. cerevisiae deletion strains, locus YMR205C, strain PFK2, stronger effect = lower value 0.996 | S. cerevisiae deletion strains, locus YMR223W, strain ubp8, stronger effect = lower value 1 | S. cerevisiae deletion strains, locus YMR231W, strain pep5, stronger effect = lower value 0.98 | S. cerevisiae deletion strains, locus YMR263W, strain SAP30, stronger effect = lower value 1 | S. cerevisiae deletion strains, locus YMR307W, strain GAS1, stronger effect = lower value 0.93 | S. cerevisiae deletion strains, locus YNL067W, strain RPL9B, stronger effect = lower value 1.01 | S. cerevisiae deletion strains, locus YNL071W, strain lat1, stronger effect = lower value 0.99 | S. cerevisiae deletion strains, locus YNL128W, strain TEP1, stronger effect = lower value 1.01 | S. cerevisiae deletion strains, locus YNL153C, strain GIM3, stronger effect = lower value 1.01 | S. cerevisiae deletion strains, locus YNL209W, strain ssb2, stronger effect = lower value 0.986 | S. cerevisiae deletion strains, locus YNL233W, strain BNI4, stronger effect = lower value 1.01 | S. cerevisiae deletion strains, locus YNL248C, strain rpa49, stronger effect = lower value 0.946 | S. cerevisiae deletion strains, locus YNL250W, strain rad50, stronger effect = lower value 0.992 | S. cerevisiae deletion strains, locus YNL271C, strain bni1, stronger effect = lower value 0.997 | S. cerevisiae deletion strains, locus YNL298W, strain CLA4, stronger effect = lower value 0.995 | S. cerevisiae deletion strains, locus YNL307C, strain MCK1, stronger effect = lower value 1.01 | S. cerevisiae deletion strains, locus YNL322C, strain KRE1 (second series), stronger effect = lower value 0.968 | S. cerevisiae deletion strains, locus YNL322C, strain KRE1, stronger effect = lower value 1 | S. cerevisiae deletion strains, locus YNR049C, strain mso1, stronger effect = lower value 0.958 | S. cerevisiae deletion strains, locus YNR052C, strain pop2, stronger effect = lower value 1.01 | S. cerevisiae deletion strains, locus YOL006C, strain TOP1, stronger effect = lower value 1 | S. cerevisiae deletion strains, locus YOL012C, strain htz1 1.16 | S. cerevisiae deletion strains, locus YOL147C, strain pex11, stronger effect = lower value 1 | S. cerevisiae deletion strains, locus YOR001W, strain rrp6, stronger effect = lower value 1 | S. cerevisiae deletion strains, locus YOR061W, strain CKA2, stronger effect = lower value 1.01 | S. cerevisiae deletion strains, locus YOR069W, strain VPS5, stronger effect = lower value 1.01 | S. cerevisiae deletion strains, locus YOR070C, strain gyp1, stronger effect = lower value 0.984 | S. cerevisiae deletion strains, locus YOR080W, strain dia2, stronger effect = lower value 0.968 | S. cerevisiae deletion strains, locus YOR083W, strain WHI5, stronger effect = lower value 1.01 | S. cerevisiae deletion strains, locus YOR106W, strain vam3, stronger effect = lower value 0.994 | S. cerevisiae deletion strains, locus YOR136W, strain idh2, stronger effect = lower value 1.01 | S. cerevisiae deletion strains, locus YOR144C, strain elg1, stronger effect = lower value 1 | S. cerevisiae deletion strains, locus YOR184W, strain ser1, stronger effect = lower value 0.996 | S. cerevisiae deletion strains, locus YOR265W, strain rbl2, stronger effect = lower value 0.996 | S. cerevisiae deletion strains, locus YOR270C, strain vph1, stronger effect = lower value 0.963 | S. cerevisiae deletion strains, locus YOR290C, strain snf2, stronger effect = lower value 0.963 | S. cerevisiae deletion strains, locus YOR316C, strain cot1, stronger effect = lower value 0.998 | S. cerevisiae deletion strains, locus YPL051W, strain arl3, stronger effect = lower value 1 | S. cerevisiae deletion strains, locus YPL055C, strain LGE1, stronger effect = lower value 1.02 | S. cerevisiae deletion strains, locus YPL078C, strain atp4, stronger effect = lower value 0.984 | S. cerevisiae deletion strains, locus YPL106C, strain sse1, stronger effect = lower value 0.943 | S. cerevisiae deletion strains, locus YPL240C, strain hsp82, stronger effect = lower value 0.986 | S. cerevisiae deletion strains, locus YPL241C, strain CIN2, stronger effect = lower value 1 | S. cerevisiae deletion strains, locus YPR119W, strain clb2, stronger effect = lower value 1 | S. cerevisiae deletion strains, locus YPR141C, strain kar3, stronger effect = lower value 1 | S. cerevisiae deletion strains, locus YPR163C, strain tif3, stronger effect = lower value 1.01 | S. cerevisiae deletion strains, locus YPR167C, strain met16, stronger effect = lower value 1 | S. cerevisiae deletion strains, strain wtn01, stronger effect = lower value 0.977 | S. cerevisiae strains, strain wild type, stronger effect = lower value 0.999
